Source: PubChem BioAssay (NCI)
“And” between values parts separate entries of the source, which are not always exact repeats. Equal entries are not always repeated. About 83,000 compounds went through this panel and 20% of them were active in at least one assay; those are over-represented in the sample as a whole.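 Testing used 96-well plates and a 48-hour single-concentration exposure. Example: -40 means 40% of the starting cells died.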 The source made the active and inactive calls. The calls were made as follows: active = growth percent below 10; inactive = the rest.

Tests used:
Assay in all cases: NCI-60 one-dose screen, 48 h (100 = growth as untreated, 0 = no growth, -100 = all killed)
Conditions in all cases: 10 µM unless noted
[1] = tested on: NCI-H23 lung
[2] = tested on: NCI-H226 lung
[3] = tested on: NCI-H322M lung
[4] = tested on: HOP-62 NSCLC
[5] = tested on: NCI-H460 lung
[6] = tested on: HOP-92 NSCLC
[7] = tested on: NCI-H522 lung
[8] = tested on: A549/ATCC NSCLC
[9] = tested on: 786-0 renal
[10] = tested on: COLO 205 colon
[11] = tested on: DU-145 prostate
[12] = tested on: K-562 leukemia
[13] = tested on: MALME-3M melanoma
[14] = tested on: MDA-MB-231 breast
[15] = tested on: RXF 393 renal
[16] = tested on: SF-268 CNS
[17] = tested on: SF-295 CNS
[18] = tested on: SF-539 CNS
[19] = tested on: UACC-257 melanoma
[20] = tested on: M14 melanoma

| Structure (SMILES) | growth [1] | growth [2] | growth [3] | growth [4] | growth [5] | growth [6] | growth [7] | growth [8] | growth [9] | growth [10] | growth [11] | growth [12] | growth [13] | growth [14] | growth [15] | growth [16] | growth [17] | growth [18] | growth [19] | growth [20] |
| --- | --- | --- | --- | --- | --- | --- | --- | --- | --- | --- | --- | --- | --- | --- | --- | --- | --- | --- | --- | --- |
| CC1(C)[C@@H](OC(=O)CCC(=O)O)CC[C@]2(C)[C@H]3C(=O)C=C4[C@@H]5C[C@@](C)(C(=O)O)CC[C@]5(C)CC[C@@]4(C)[C@]3(C)CC[C@@H]12 | 105% (inactive) and -34.8% (active) | 104% (inactive) and -75.4% (active) | 107% (inactive) and -54.4% (active) | 103% (inactive) and -54.9% (active) | 103% (inactive) and -35.3% (active) | 121% (inactive) and -74.4% (active) | 86.5% (inactive) and -40.5% (active) | 107% (inactive) and -28.4% (active) | 98.4% (inactive) and -66.9% (active) | 113% (inactive) and -3.87% (active) | 101% (inactive) and -1.77% (active) | 92.3% (inactive) and 5.05% (active) | 108% (inactive) and -65.4% (active) | 110% (inactive) and -5.44% (active) | 125% (inactive) and -88.8% (active) | 96.1% (inactive) and -27% (active) | 106% (inactive) and -51.1% (active) | 99.9% (inactive) and -73% (active) | 99.2% (inactive) and -46.5% (active) | 103% (inactive) and -12.8% (active) |
| O=S1(=O)CC(Br)C(Br)C1 (stereo not given) | 61.3% (inactive) and 97.8% (inactive) | 40.7% (inactive) and 113% (inactive) | 104% (inactive) and 108% (inactive) | 104% (inactive) and 116% (inactive) | 107% (inactive) and 97.5% (inactive) | 5.91% (active) and 37.5% (inactive) | -48.2% (active) | 95.4% (inactive) and 95% (inactive) | 101% (inactive) and 82.1% (inactive) | 41.1% (inactive) and 58.3% (inactive) | 72.3% (inactive) and 129% (inactive) | 47% (inactive) and 69.7% (inactive) | 19.9% (inactive) and 53.1% (inactive) | 88% (inactive) and 103% (inactive) | 40.1% (inactive) and 67.5% (inactive) | 109% (inactive) and 129% (inactive) | 111% (inactive) and 99.8% (inactive) | 97.6% (inactive) and 99.1% (inactive) | 71.5% (inactive) and 64.7% (inactive) | 73.2% (inactive) and 87.5% (inactive) |
| Clc1ccc(NC(Nc2ccc(Cl)cc2)C(Cl)(Cl)Cl)cc1 | 78.1% (inactive) and 96.5% (inactive) | 107% (inactive) and 96.8% (inactive) | 81.4% (inactive) and 104% (inactive) | 61.3% (inactive) and 86.3% (inactive) | 93.9% (inactive) and 105% (inactive) | 105% (inactive) | 71.2% (inactive) and 72.1% (inactive) | 80.9% (inactive) and 92.3% (inactive) | 68.5% (inactive) and 93.6% (inactive) | 129% (inactive) and 101% (inactive) | 112% (inactive) and 100% (inactive) | 17.7% (inactive) and 43.8% (inactive) | 101% (inactive) and 114% (inactive) | 87.3% (inactive) and 116% (inactive) | 111% (inactive) and 113% (inactive) | 87.7% (inactive) and 90.5% (inactive) | 90.3% (inactive) and 97% (inactive) | 110% (inactive) and 100% (inactive) | 90.1% (inactive) and 99.6% (inactive) | 71.1% (inactive) and 82.3% (inactive) |
| CCOC(=O)c1c(C)oc(C)c(C(=O)OCC)c1=O | 91.8% (inactive) and 96% (inactive) | 95.9% (inactive) and 104% (inactive) | 99.7% (inactive) and 107% (inactive) | 99.9% (inactive) and 96.7% (inactive) | 108% (inactive) and 104% (inactive) | 98.3% (inactive) and 73.8% (inactive) | 109% (inactive) and 94.9% (inactive) | 104% (inactive) and 106% (inactive) | 98.8% (inactive) and 104% (inactive) | 117% (inactive) | 118% (inactive) and 110% (inactive) | 102% (inactive) and 87% (inactive) | 133% (inactive) and 100% (inactive) | 109% (inactive) and 108% (inactive) | 104% (inactive) and 117% (inactive) | 102% (inactive) and 104% (inactive) | 133% (inactive) and 105% (inactive) | 102% (inactive) and 92.8% (inactive) | 102% (inactive) and 107% (inactive) | 98.8% (inactive) |
| O=C1c2ccccc2C(=O)N1/N=C/c1ccc2c(c1)OCO2 | 120% (inactive) | 101% (inactive) | 95.1% (inactive) | 104% (inactive) | 112% (inactive) | 74.4% (inactive) | 64.5% (inactive) | 87.7% (inactive) | 104% (inactive) | 99.5% (inactive) | 116% (inactive) | 99.8% (inactive) | 110% (inactive) | 87.2% (inactive) | 107% (inactive) | 103% (inactive) | 129% (inactive) | 101% (inactive) | 99.7% (inactive) | 99.7% (inactive) |
| CC(=O)c1ccccc1O | 103% (inactive) and 97.7% (inactive) | 102% (inactive) and 81.7% (inactive) and 104% (inactive) | 98.4% (inactive) and 89.7% (inactive) and 98.2% (inactive) | 101% (inactive) and 87.7% (inactive) and 103% (inactive) | 105% (inactive) and 107% (inactive) and 103% (inactive) | 83.7% (inactive) and 103% (inactive) | 108% (inactive) and 88.4% (inactive) and 111% (inactive) | 104% (inactive) and 81.9% (inactive) and 96.2% (inactive) | 104% (inactive) and 103% (inactive) and 101% (inactive) | 131% (inactive) and 106% (inactive) and 118% (inactive) | 112% (inactive) and 107% (inactive) and 116% (inactive) | 94.9% (inactive) and 95% (inactive) and 107% (inactive) | 101% (inactive) and 95% (inactive) and 114% (inactive) | 108% (inactive) and 99.3% (inactive) and 110% (inactive) | 101% (inactive) and 117% (inactive) and 129% (inactive) | 108% (inactive) and 99.6% (inactive) and 113% (inactive) | 108% (inactive) and 101% (inactive) and 105% (inactive) | 95.3% (inactive) and 103% (inactive) and 141% (inactive) | 109% (inactive) and 89.4% (inactive) and 96.1% (inactive) | 104% (inactive) and 98.3% (inactive) and 100% (inactive) |
| Cn1c(=O)n(-c2ccc(C(C)(C)C#N)cc2)c2c3cc(-c4cnc5ccccc5c4)ccc3ncc21 | 7.45% (active) and 15.4% (inactive) | 7.02% (active) and 9.42% (active) | 1.14% (active) and -0.589% (active) | 1.69% (active) and 3.34% (active) | 3.03% (active) and -9.04% (active) | -4.42% (active) | 2.87% (active) and -9.46% (active) | 0.549% (active) and -9.22% (active) | 0.54% (active) and -4.76% (active) | -25% (active) and -3.99% (active) | 15.3% (inactive) and 6.2% (active) | 10.2% (inactive) and 10.6% (inactive) | -14.1% (active) and -14.8% (active) | 19.3% (inactive) and 20% (inactive) | -22.6% (active) and -17.3% (active) | 11.2% (inactive) and 7.46% (active) | -20.4% (active) and -4.51% (active) | -30.1% (active) and -17.4% (active) | -9.78% (active) and -14.4% (active) | 7.18% (active) and 0.962% (active) |
| Nc1ccc(N=Nc2ccc(S(=O)(=O)O)cc2)cc1S(=O)(=O)O | 95.6% (inactive) and 99.8% (inactive) | 110% (inactive) and 99.8% (inactive) | 104% (inactive) and 110% (inactive) | 118% (inactive) and 101% (inactive) | 103% (inactive) and 96.2% (inactive) | 90.9% (inactive) and 72% (inactive) | 91% (inactive) and 96.3% (inactive) | 95.1% (inactive) and 103% (inactive) | 104% (inactive) and 106% (inactive) | 125% (inactive) and 119% (inactive) | 112% (inactive) and 104% (inactive) | 105% (inactive) | 117% (inactive) and 112% (inactive) | 88.2% (inactive) and 104% (inactive) | 99.9% (inactive) and 61.2% (inactive) | 95.2% (inactive) and 103% (inactive) | 121% (inactive) and 87.8% (inactive) | 102% (inactive) and 100% (inactive) | 150% (inactive) | 93.8% (inactive) and 117% (inactive) |
